# Reference: PMC7862700, “An all-to-all approach to the identification of sequence-specific readers for epigenetic DNA modifications on cytosine”
# Assays:
# Experiment in all cases: DAPPL (digital affinity profiling via proximity ligation, sequencing); 10 mM Tris-HCl pH 7.5, 50 mM NaCl, 1 mM DTT, 4% glycerol, room temperature, 30 min; GST-TFs on glutathione beads, 16-mer random dsDNA library, 0.1% formaldehyde crosslink after washing; high values mean tight binding
# Details in all cases: protein: recombinant; tags: N-terminal GST; dsDNA, one strand shown
# [1] = target: T1, FLI1 (Homo sapiens, UniProt Q01543 1-452)
# T1 sequence: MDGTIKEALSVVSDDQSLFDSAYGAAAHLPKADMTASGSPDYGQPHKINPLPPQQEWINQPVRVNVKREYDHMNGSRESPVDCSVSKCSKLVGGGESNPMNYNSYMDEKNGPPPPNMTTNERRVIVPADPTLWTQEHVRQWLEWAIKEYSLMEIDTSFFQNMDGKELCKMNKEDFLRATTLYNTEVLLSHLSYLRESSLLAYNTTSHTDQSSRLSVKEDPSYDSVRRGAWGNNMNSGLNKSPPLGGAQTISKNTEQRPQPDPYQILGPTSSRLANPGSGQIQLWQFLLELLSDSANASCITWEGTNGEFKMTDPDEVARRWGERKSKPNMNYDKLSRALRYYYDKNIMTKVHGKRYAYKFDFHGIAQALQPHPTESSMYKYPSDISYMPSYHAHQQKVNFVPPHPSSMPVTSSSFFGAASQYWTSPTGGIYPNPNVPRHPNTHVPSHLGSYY
# Procedure, shortened: (§1)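 A tag-only sample was pooled with DNA-barcoded human transcription factors that had been expressed in yeast as GST fusions and captured on glutathione beads. The pools were incubated for 30 min at room temperature with 200 nmole of a random double-stranded 16-mer DNA library in Tris/NaCl/DTT/glycerol buffer, then washed, crosslinked with 0.1% formaldehyde, proximity-ligated (BsaI/T4 ligase, 1 h, 37 °C), PCR-amplified and sequenced on an Illumina NextSeq500. Binding signal is each hexamer's read frequency for a factor divided by its frequency for the tag-only sample.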
# [2] = target: T2, ELK1 (Homo sapiens, UniProt P19419 1-428)
# T2 sequence: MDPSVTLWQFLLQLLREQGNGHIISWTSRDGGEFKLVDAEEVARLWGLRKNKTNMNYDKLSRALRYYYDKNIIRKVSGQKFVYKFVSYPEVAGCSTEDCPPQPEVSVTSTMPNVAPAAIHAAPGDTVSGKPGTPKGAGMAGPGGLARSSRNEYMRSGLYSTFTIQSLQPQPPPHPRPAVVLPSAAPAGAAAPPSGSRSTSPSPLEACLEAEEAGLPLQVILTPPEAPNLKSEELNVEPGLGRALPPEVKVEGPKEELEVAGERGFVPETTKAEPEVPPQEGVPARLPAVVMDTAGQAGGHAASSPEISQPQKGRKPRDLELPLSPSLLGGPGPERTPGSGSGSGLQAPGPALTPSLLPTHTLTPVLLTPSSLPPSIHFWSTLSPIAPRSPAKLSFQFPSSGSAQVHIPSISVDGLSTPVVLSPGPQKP
# Procedure, shortened: as §1
# [3] = target: T3, GABPA (Homo sapiens, UniProt Q06546 1-454)
# T3 sequence: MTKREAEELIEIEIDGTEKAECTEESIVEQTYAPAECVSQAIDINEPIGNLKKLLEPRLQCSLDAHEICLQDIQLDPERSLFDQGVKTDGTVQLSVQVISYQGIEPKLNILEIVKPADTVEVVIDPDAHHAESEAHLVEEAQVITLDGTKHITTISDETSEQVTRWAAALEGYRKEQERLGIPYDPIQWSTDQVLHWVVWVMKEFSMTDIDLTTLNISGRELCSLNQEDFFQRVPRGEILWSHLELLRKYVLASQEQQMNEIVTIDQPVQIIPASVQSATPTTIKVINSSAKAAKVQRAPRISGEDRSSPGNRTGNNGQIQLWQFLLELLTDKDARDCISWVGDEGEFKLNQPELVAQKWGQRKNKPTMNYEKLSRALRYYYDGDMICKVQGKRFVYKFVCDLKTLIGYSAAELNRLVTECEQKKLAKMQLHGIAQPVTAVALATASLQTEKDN
# Procedure, shortened: as §1
# [4] = target: T4, ERG (Homo sapiens, UniProt P11308 1-479)
# T4 sequence: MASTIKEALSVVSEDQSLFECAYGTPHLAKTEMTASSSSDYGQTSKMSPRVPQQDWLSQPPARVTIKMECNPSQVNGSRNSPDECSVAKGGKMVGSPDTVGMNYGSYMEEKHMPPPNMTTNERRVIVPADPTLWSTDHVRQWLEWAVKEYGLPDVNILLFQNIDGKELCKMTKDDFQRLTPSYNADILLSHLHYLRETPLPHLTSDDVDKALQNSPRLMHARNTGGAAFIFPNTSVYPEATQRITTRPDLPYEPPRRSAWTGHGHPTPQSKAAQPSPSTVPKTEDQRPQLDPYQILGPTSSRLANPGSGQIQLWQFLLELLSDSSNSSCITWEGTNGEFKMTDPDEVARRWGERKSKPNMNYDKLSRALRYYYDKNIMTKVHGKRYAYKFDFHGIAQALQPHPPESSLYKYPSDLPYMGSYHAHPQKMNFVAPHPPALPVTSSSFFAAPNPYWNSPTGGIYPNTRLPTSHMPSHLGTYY
# Procedure, shortened: as §1
# [5] = target: ELF1 (Homo sapiens, UniProt P32519 1-619)
# Procedure, shortened: as §1
# [6] = target: T5, EHF (Homo sapiens, UniProt Q9NZC4 1-300)
# T5 sequence: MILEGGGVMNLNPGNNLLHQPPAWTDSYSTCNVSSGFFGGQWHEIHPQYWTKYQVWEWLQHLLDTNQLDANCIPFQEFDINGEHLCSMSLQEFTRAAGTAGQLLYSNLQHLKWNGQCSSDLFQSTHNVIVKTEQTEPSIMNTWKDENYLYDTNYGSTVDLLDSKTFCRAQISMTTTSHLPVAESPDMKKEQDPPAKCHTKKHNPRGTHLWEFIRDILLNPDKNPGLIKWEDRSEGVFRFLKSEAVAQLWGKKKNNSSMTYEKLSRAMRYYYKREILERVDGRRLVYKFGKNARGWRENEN
# Procedure, shortened: as §1
# [7] = target: SPI1 (Homo sapiens, UniProt P17947 1-270)
# Procedure, shortened: as §1
# [8] = target: SPIB (Homo sapiens, UniProt Q01892 1-262)
# Procedure, shortened: as §1
# [9] = target: T6, ELK3 (Homo sapiens, UniProt P41970 1-407)
# T6 sequence: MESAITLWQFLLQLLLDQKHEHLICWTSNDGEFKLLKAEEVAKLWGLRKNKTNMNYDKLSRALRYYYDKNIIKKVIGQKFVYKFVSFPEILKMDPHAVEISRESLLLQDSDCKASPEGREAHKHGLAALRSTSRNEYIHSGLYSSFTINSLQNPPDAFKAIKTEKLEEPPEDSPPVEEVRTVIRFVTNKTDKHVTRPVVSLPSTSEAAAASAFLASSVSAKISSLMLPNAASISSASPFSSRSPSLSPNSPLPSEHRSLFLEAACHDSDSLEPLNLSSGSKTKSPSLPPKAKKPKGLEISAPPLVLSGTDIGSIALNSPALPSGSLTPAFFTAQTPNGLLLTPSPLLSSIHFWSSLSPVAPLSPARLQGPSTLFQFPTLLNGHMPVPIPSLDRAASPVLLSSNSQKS
# Procedure, shortened: as §1
# ELF1, sequence (P32519 whole entry): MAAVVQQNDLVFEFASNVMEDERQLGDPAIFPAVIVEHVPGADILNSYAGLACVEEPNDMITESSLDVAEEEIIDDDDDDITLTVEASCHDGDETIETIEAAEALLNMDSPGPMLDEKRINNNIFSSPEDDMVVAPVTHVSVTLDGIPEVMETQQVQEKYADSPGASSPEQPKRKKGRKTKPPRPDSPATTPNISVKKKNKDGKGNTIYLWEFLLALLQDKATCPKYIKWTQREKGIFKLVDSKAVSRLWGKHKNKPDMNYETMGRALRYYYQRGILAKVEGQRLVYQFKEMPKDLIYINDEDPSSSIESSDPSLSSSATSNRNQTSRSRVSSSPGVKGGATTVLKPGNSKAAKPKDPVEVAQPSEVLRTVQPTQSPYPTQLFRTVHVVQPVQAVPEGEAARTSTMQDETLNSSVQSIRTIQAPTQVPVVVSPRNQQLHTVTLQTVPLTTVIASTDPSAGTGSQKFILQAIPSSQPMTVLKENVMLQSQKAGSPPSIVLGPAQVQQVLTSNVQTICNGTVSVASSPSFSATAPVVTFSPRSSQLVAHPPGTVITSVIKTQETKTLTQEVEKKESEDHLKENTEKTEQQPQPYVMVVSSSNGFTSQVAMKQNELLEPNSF
# SPIB, sequence (Q01892 whole entry): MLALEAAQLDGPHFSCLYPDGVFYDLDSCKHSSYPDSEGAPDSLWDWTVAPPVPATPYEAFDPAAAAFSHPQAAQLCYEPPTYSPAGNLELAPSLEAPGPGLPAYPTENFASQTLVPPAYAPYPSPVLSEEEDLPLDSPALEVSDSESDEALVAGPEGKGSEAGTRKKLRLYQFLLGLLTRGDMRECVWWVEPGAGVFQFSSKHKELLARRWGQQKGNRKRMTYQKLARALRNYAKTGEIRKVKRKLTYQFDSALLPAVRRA
sequence,measurement,setting,value
TTTTCA,binding signal,[1],"1.12 fold enrichment (6-mer frequency, TF over GST control)"
same,binding signal,[2],"1.19 fold enrichment (6-mer frequency, TF over GST control)"
same,binding signal,[3],"1.3 fold enrichment (6-mer frequency, TF over GST control)"
same,binding signal,[4],"1.17 fold enrichment (6-mer frequency, TF over GST control)"
same,binding signal,[5],"1.18 fold enrichment (6-mer frequency, TF over GST control)"
same,binding signal,[6],"1.22 fold enrichment (6-mer frequency, TF over GST control)"
same,binding signal,[7],"1.29 fold enrichment (6-mer frequency, TF over GST control)"
same,binding signal,[8],"1.27 fold enrichment (6-mer frequency, TF over GST control)"
same,binding signal,[9],"1.09 fold enrichment (6-mer frequency, TF over GST control)"
